Sampled rows, rich in hits. Any-hit rate of the full collection: about 1.6%.
KCNH2 3.1 inh – KCNH2 3.1 (human) potassium channel inhibition; hit rate 0.95% among 340,000; activity change, % (tested at about 1.8 µM); U2OS KCNH2 3.1, thallium flux FluxOr; active compounds read low; AID 720553;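 active = maximum activity change below -70%; inconclusive = maximum activity change from -70% to -50%; inactive = maximum activity change above -50%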;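 also: thallium influx rate constant from kinetic fluorescence after stimulation buffer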
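Channel expression came from 3.1 mutant virus (1.77 x 10^8 /mL) applied to suspended U2OS cells for 4 h. Flux was tracked with FluxOr dye plus Red40 quencher, and kinetic rate constants normalized to controls.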
KCNH2 WT inh – blocks the wildtype human KCNH2 potassium channel. AID 720551. activity change, % at 1.84 µM. U2OS, BacMam KCNH2, thallium flux FluxOr; active compounds read low. hit rate 0.37% among 340,000;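 active = maximum activity change below -70%; inconclusive = maximum activity change between -70% and -50%; inactive = maximum activity change above -50%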
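U2OS cells were transduced with wild-type KCNH2 virus (2.03 x 10^8 / mL) for 4 h at room temperature, then cultured overnight at 37 C. Thallium flux was read with FluxOr dye. Rate constants were normalized to DMSO controls.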
gsp ag – agonists of gsp mutant (McCune-Albright syndrome); Potency, µM (titrated, usually from 76.9 µM), hits mostly activators; gsp mutant cells, cAMP HTRF, 30 min; hit rate 0.13% among 340,000; active = well fitted activation curve with a large enough effect; inconclusive = small, poorly fitted or top-dose-only effect, or another doubt; inactive = no such curve, though single readings can be large or run the other way; cell line not stated here;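 also: phosphodiesterase inhibitor Ro 20-1724 added with compounds to block cAMP breakdown; nearly all actives have a fitted effect of over 60% in size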
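Cells in DMEM/10% FBS with G418 were pretreated with compounds in DMSO plus […] (300 uM stock) for 30 min at 37C. cAMP was measured by HTRF (cAMP-d2 plus anti-cAMP antibody-K) after 30 min at room temperature.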
Akt phos inh – Akt phosphorylation inhibition | AID 651550 | Neuro2A IGF-stimulated pAkt S473 HTRF, 20 min; active compounds read low | hit rate 0.32% among 360,000 | activity change, % for hits at 50 µM; in the data active = activity change below about -80%; inconclusive = mostly about -51% to -80%
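Single-point screen (50 µM final compound) in Neuro2A cells stimulated 20 min with 6 nM IGF at 37 deg C. After lysis, Ser473-phosphorylated Akt read by HTRF (ex 330 nm, em 615/665 nm) as the 665/615 ratio.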
gsp antagonist – antagonists of gsp mutant (McCune-Albright syndrome); gsp-mutant cells, cAMP HTRF, 30 min; Potency, µM (series often up to 76.9 µM), actives largely listed as inhibitors; hit rate 0.4% among 340,000; AID 624288; calls by dose curve; cell line not stated here;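 also: intracellular cAMP measured with PDE inhibitor Ro 20-1724 present during compound exposure; nearly all actives have a fitted effect of over 65% in size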
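HTRF cAMP measurement after 30 min RT detection following 30 min, 37C compound treatment alongside […] (added as 300 uM solution) in G418-selected cells seeded at 2000/well and grown 16–24 h.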
Glioma ERSR ind – induces the endoplasmic reticulum stress response in human glioma cells; U87-MG GRP78 promoter luciferase reporter, 16 h; Potency, µM, actives largely listed as activators; hit rate 0.02% among 420,000; active = well fitted activation curve with a large enough effect; inconclusive = small, poorly fitted or top-dose-only effect; inactive = no such curve, though single readings can be large or run the other way; also: series mostly up to about 76 µM; nearly all actives have a fitted effect of over 35% in size
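ERSR induction read as luciferase luminescence (Bright-Glo, 10 min at room temperature) in stably transfected human U87-MG glioma cells exposed to compounds for 16 h, using GRP78 as sensor.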
A number is an active result; . = inactive; ? = inconclusive; / = no result given; ! = not active in a repeat; [ ] = dose if it differs, or a comment.

SMILES | KCNH2 3.1 inh | KCNH2 WT inh | gsp ag | Akt phos inh | gsp antagonist | Glioma ERSR ind
CC(C)=CCC/C(C)=C\CC/C(C)=C\CC/C(C)=C\CC1=C(C)C(=O)c2ccccc2C1=O | / | / | / | / | / | .
c1ccc(-n2cnc3cc(NCc4ccncc4)ccc32)cc1 | . | . | . | -103% | . | .
Nc1nc(CN2CCN(Cc3ccc4c(c3)OCO4)CC2)nc(Nc2ccccc2)n1 | -76 | . | . | . | . | .
CC1CC(C)CN(Cc2nc(N)nc(Nc3ccc4ccccc4c3)n2)C1 (stereo not given) | -113 | . | . | . | . | .
COc1ccccc1CNC(=O)CN(C)S(=O)(=O)c1cccc2cccnc12 | -124.6 | . | .[15.4 µM] | . | . | .
O=C(NC1CCCc2ccccc21)C1CCN(c2nnc(-n3cccc3)s2)CC1 (stereo not given) | -79.1 | . | ? | . | . | .
O=C(NCC1(N2CCCCC2)CCCCC1)c1ccc(-n2cc(NC(=O)c3cccnc3)cn2)cc1 | / | / | / | / | / | .
O=C1OC(NC(=O)c2ccccc2)C(n2cc(CO)nn2)=C1Cl (stereo not given) | . | . | . | -114.2% | . | .
Cc1ccc(CNc2ncnc3sc(C(=O)N4CCC[C@H]4C(N)=O)c(C)c23)o1 | / | / | / | / | / | .
Cc1cccnc1-c1cccc2c1OC(CNC(=O)C1CCCc3c1[nH]c1ccccc31)C2 (stereo not given) | / | / | / | / | / | .
CC12CCC(/C(=N/O)C1=O)C2(C)C (stereo not given) | / | / | / | / | / | .
CCC1CN(CCNC(=O)c2cc(C(C)C)nn2C)Cc2cc(OC)ccc2O1 (stereo not given) | / | / | / | / | / | .
COC(C[C@@H](O)C[C@@H](O)[C@@H](C)OCc1ccccc1)OC | -222 | . | . | . | . | .
COc1ccc(C2(CNC(=O)CCC(=O)O)CCCC2)cc1 | . | . | . | -114.5% | . | .
O=C(Nc1ccccc1NC(=O)NC1CCCCC1)NC1CCCCC1 | . | . | . | . | . | .
N#C/C(=C/c1ccc(N2CCCCC2)o1)C(=O)Nc1ccc(Cl)cc1 | ? | . | . | . | . | .
CC(C)C(NC(=O)c1ccccn1)c1nnc2n1CCN(Cc1ccc3ccccc3c1)CC2 (stereo not given) | / | / | / | / | / | .
CCOC(=O)c1nnn(CC(=O)N2N=C(c3ccccc3)CC2c2ccccc2)c1C(=O)OCC (stereo not given) | ? | . | . | -82.8% | . | .
COc1cc(-c2cc(C)c3cccc(OC)c3n2)cc2c1OCCN(C(=O)CCn1nc(C)cc1C)C2 | / | / | / | / | / | .
Cc1c(C(=O)N(C)C2CCOC2)sc2ncnc(NCc3ccc4c(c3)OCO4)c12 (stereo not given) | / | / | / | / | / | .
COc1cc(/C=N/NC(=O)CC2(C)OCCCO2)ccc1OCc1ccccc1 | . | . | ? | . | . | .
COc1cccc(-c2sc3ccccc3c2-c2ccc(OCCN3CCCCC3)cc2)c1 | -75.5 | . | / | . | . | .
COc1ccc(-c2cc(C(=O)N(C)Cc3cccc(OC)c3OC)c3ccccc3n2)cc1OC | . | . | .[15.4 µM] | . | . | .
COc1ccc(NC(=O)c2cc(-c3ccc(C)cc3)on2)cc1OC | . | . | .[15.4 µM] | . | . | .
COC(=O)CSc1ncc(S(=O)(=O)c2ccccc2)c(=O)[nH]1 | -131.0 | . | .[15.4 µM] | . | . | .
SMILES | KCNH2 3.1 inh | KCNH2 WT inh | gsp ag | Akt phos inh | gsp antagonist | Glioma ERSR ind
COc1cc(CN2CCN(S(=O)(=O)c3ccccc3)CC2)cc(OC)c1OC | . | . | . | . | . | .
COc1ccc(NC(=O)c2cc3sccc3n2Cc2ccc(F)cc2)cc1OC | . | -249 | . | . | . | .
CN1CCCc2cc(/C=C/c3ccnc4ccccc34)ccc21 | / | / | / | / | / | .
CCCCOC(=O)CSC1=C(C#N)C(c2ccccc2OCC)C(C#N)C(=O)N1 (stereo not given) | . | . | . | / | 31.6µM | .
COC(=O)c1ccc(-n2c(CCC(=O)O)ccc2-c2ccc(C)cc2)cc1 | . | . | . | . | 31.6µM | .
Cc1ccc(Nc2nc(N)nc(CN3CCN(c4ccccc4F)CC3)n2)cc1 | -86 | . | . | . | . | .
O=C(Nc1ccn(CCCN2CCN(c3ncccn3)CC2)c(=O)n1)OCc1ccccc1 | . | -73.7 | . | . | / | .
Cc1ncc2c(c1CNC(=O)c1ccc3c(c1)OCO3)CCN(C(=O)C1Cc3ccccc3O1)C2 (stereo not given) | / | / | / | / | / | .
COc1ccc(CCNc2ncnc3sc(C)cc23)cc1OC | . | . | . | . | 35.5µM | .
COc1ccc(C(=O)NCC2(c3ccccc3)CCCC2)c(OC)c1 | . | . | . | . | ? | .
CCN(CC)c1ccc(-c2c(C#N)c(N)nc(OC)c2C#N)cc1 | -70 | . | ? | . | . | .
Cc1cc(C(=O)Nc2ccccc2-c2nc(CNC(=O)c3cc4ccccc4cn3)c(C)o2)c(C)o1 | / | / | / | / | / | .
Cc1ccc(C)c(CN2CCC(CNC(=O)Nc3cccc(Cl)c3C)CC2)c1 | . | . | . | . | . | .
S=C(NCc1ccc(Cl)cc1)NCc1ccccn1 | . | . | . | . | . | .
CC(Sc1ccc2nnc(-c3ccc(F)cc3)n2n1)C(=O)O (stereo not given) | . | . | ? | . | . | .
COc1cc(CN2CCN(C(O)(c3ccccc3)c3ccccc3)CC2)cc(OC)c1OC | -75.5 | . | ? | . | . | .
CCc1noc(C)c1C(=O)OCC(=O)Nc1nc(-c2ccc(F)c(F)c2)cs1 | . | . | . | . | 40µM | .
Cc1cc(C(=O)CSc2nc3ccccc3[nH]2)c(C)n1CC1CCCO1 (stereo not given) | . | . | . | . | 31.6µM | .
CC(=O)c1ccc(F)c(-c2cc(C)cc3c2OC(CNC(=O)c2ccnn2C)C3)c1 (stereo not given) | / | / | / | / | / | .
Cc1csc(Nc2ccccc2)[n+]1C | . | . | .[15.4 µM] | . | . | .
COc1ccccc1NC(=S)NC1CCCCCCCCCCC1 | . | . | . | . | . | .
CN(c1ccc(O)cc1)c1nc(O)c(C2=c3ccccc3=NC2=O)s1 | . | . | . | . | 14.1µM | .
COc1ccc(OC)c(-c2ccnc(-n3ncc(C(=O)N4CCN(CCO)CC4)c3C3CC3)n2)c1 | / | / | / | / | / | .
COc1ccccc1C(=O)N1CCOc2ccc(CN3CCN(Cc4ccccn4)CC3)cc2C1 | / | / | / | / | / | .
C(=C\c1ccccn1)/c1ccccc1 | / | / | / | / | / | .
CCn1c(-c2ccccc2F)nc2cc(C(=O)NCc3ccc(C)o3)cc(NC(C)=O)c21 | / | / | / | / | / | .
Cc1cc2c(cc1C)-c1c(ssc1=Nc1ccc(S(N)(=O)=O)cc1)C(C)(C)N2 | . | . | . | . | ? | .
CCOc1cc(/C=C2\SC(=O)N(c3ccc(O)cc3)C2=O)ccc1O | . | . | . | . | 32µM | .

Compound activity: PubChem BioAssay, National Center for Advancing Translational Sciences (NCATS)
